Mac1 fbg inh: inhibitors of human CD11b/CD18 binding to fibrinogen; hit rate 0.54% among 93,000; AID 1497; inhibition, % at 10 µM; K562 CD11b/CD18 adhesion to fibrinogen, ATPlite luminescence; Mn2+ added to activate the integrin; P05107+P11215;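 active means primary inhibition of 50% or more at 10 µM, then 40% or more on retest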
FAK inh: blocks human focal adhesion kinase activity | Q05397 | biochemical FAK kinase activity assay | inhibition, %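 (tested at 7 µM)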 | hit rate 0.84% among 97,000; in the data active means inhibition above about 19%;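 further: 0% = DMSO and 100% = reference compound high control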
hDAT+cocaine: changed human dopamine transporter uptake under cocaine IC80 | Q01959 | AID 449768 | hit rate 1.3% among 110,000 | LLC-PK1 hDAT cells, [14C]-dopamine uptake with cocaine IC80; actives deviate in either direction | B-score at 10 µM;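 active means Z score or B-score, a plate-position-corrected score, falls beyond the plate's 99.7% confidence bounds, in either direction; inactive means both scores lie inside the 99.7% bounds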;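 further: scored against the spread of the other compound wells on the same plate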
D1 mod: D1 dopamine receptor (human) allosteric modulation; hit rate 5.9% among 58,000; B-score at 10 µM; P21728; HEK293 D1, CRE-luciferase, dopamine EC30 potentiation; actives deviate in either direction; AID 641;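 active means luminescence count or its row- and column-corrected plate score outside the 99.7% band of the plate's sample wells, on either side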
Target sequence (P21728 whole entry, looked up): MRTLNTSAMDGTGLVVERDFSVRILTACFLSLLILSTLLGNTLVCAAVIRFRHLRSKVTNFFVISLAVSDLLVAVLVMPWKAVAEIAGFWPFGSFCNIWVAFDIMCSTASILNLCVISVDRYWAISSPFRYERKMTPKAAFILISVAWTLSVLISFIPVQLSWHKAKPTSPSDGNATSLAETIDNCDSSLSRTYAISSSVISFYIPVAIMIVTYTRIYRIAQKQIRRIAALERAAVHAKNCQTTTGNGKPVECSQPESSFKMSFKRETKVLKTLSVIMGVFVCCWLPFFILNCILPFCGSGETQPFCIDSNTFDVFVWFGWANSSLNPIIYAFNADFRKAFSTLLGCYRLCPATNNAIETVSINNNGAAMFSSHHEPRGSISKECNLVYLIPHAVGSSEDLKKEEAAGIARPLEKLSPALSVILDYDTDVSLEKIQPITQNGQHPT
Pyk2 oligo antag: blocks oligomerization of human Pyk2 in cells; Q14289; Q293 cells, Pyk2 FERM NanoBiT luminescence; stronger effect = lower value; z-score (the deposit names both 25 µM and 10 µM); hit rate 0.83% among 99,000; AID 1347419;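 active means Z-score of -3 or lower, scaled per plate to the spread of control and sample wells; inactive means z-score above -3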;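 further: negative z-score means lost luminescence so less FERM oligomerization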
CD11b adhes enh: enhancers of human CD11b/CD18 binding to fibrinogen. activation, % at 10 µM. K562 CD11b/CD18 adhesion to fibrinogen, ATPlite luminescence. P05107+P11215. hit rate 0.07% among 93,000;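 active means 10 µM primary screen giving 50% or more activity, confirmed by 40% or more on retest at that dose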
D1 PAM confirm: D1 receptor (human) allosteric modulation, confirmed | shares compounds with D1 mod | HEK293 D1 CRE-luciferase, dopamine EC30 potentiation; stronger effect = higher value | luminescence at 10 µM | hit rate 88% among 2,200 | AID 642;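 active means luminescence in either of two replicates above the same-plate mean plus 3 SD of the low-dose dopamine control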
D1 no dopamine: D1 (human) signaling in absence of dopamine | luminescence at 10 µM | shares compounds with D1 mod | HEK293 D1 CRE-luciferase, luminescence, no dopamine; stronger effect = higher value | hit rate 0.8% among 1,900 | AID 646; in the data active means luminescence above about 3900
Isoprot counter: isoproterenol response counter-screen activity for D1 modulators; shares compounds with D1 mod; HEK293 D1 CRE-luciferase, isoproterenol EC30 counter-screen; calls only at 10 µM; hit rate 63% among 2,200; AID 647;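 active means luminescence in either replicate above plate mean of wells with a partly effective reference agonist dose plus 3 SD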;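 further: isoproterenol raises cAMP through native beta-adrenoceptor Gs so signal bypasses D1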
* hit, by the source's call; i = inactive; / = not tested or not shown; + = active, no number. This is one part of a sample in which hits are shown more often than they occur.

SMILES	Mac1 fbg inh	FAK inh	hDAT+cocaine	D1 mod	Pyk2 oligo antag	CD11b adhes enh	D1 PAM confirm	D1 no dopamine	Isoprot counter
CCOc1ccc(Cc2nc(-c3nonc3N)no2)cc1OCC	11.1	/	0.67	7.68*	0.26	-0.6	13988*	1580	+
CCNc1nc(NC(C)(C)C)nc(N(CC)n2cnnc2)n1	/	-5.2	0.848	2.72*	0.07	/	8308*	1680	i
CC(C)(C)NCC(O)c1cc(O)cc(O)c1 (configuration not stated)	/	/	0.253	8.05*	/	/	7100*	2544	+
CCC(C(=O)NC1CCCC1)N(Cc1cccs1)C(=O)Cn1nnc(-c2ccc(OC)c(OC)c2)n1 (configuration not stated)	/	0.1	0.61	/	-0.96	/	/	/	/
CCCCCn1c(N(C)Cc2ccccc2)nc2c1c(=O)[nH]c(=O)n2C	-2.6	2.9	0.064	14.1*	/	2.6	21892*	1452	+
CCCCOc1ccc(CC(=O)NO)cc1	/	/	0.416	33.4*	/	/	18936*	/	+
COc1ccc2ncn(-c3ccccc3)c2c1	5.4	8.4	0.818	5.15*	-0.62	1.6	8964*	1568	i
FC(F)(F)C(F)(F)C(F)(F)c1nnc2ccc(N3CCOCC3)nn12	-21.7	1.8	-0.0264	10.5*	0.48	-3.9	18088*	1648	+
CCOC(=O)c1sc2nc(SCC#N)n(CCCN3CCCC3=O)c(=O)c2c1C	-4.4	-1.3	0.972	1.49	-1.06	-0.8	/	/	/
COc1ccc(C(=O)NC2=C(C#N)CCC2)cc1OC	-10.4	1.4	0.108	12.9*	-0.29	2.7	12668*	/	+
Nc1nc(-c2ccco2)c(-c2ccco2)s1	-5.3	7.9	-0.0818	0.000255	0.06	1.3	/	/	/
CCCc1nc(Cl)c(C#N)c2c1CCCC2	-8.5	/	/	/	/	2.3	/	/	/
Cc1cc(N2CCN(C3CCCC3)CC2)n2nc(C)c(-c3ccccc3)c2n1	/	/	/	0.112	/	/	/	/	/
COC(=O)c1sc(NC(=O)CCCn2nc([N+](=O)[O-])cc2C)c(C(=O)OC)c1C	/	/	/	/	0.1	/	/	/	/
O=C(CCSc1nnc2scc(-c3ccccc3)n12)NCc1ccc2c(c1)OCO2	-6.7	-2.4	0.578	7.33*	-0.11	6.3	11856*	1504	+
CCCN1C(=O)c2ccccc2NC1c1ccc(OC)cc1O (configuration not stated)	0.7	7.2	0.0821	4.45*	0.04	0.1	4884	1664	i
O=c1[nH]c2c(s1)C(c1ccccc1)C1C3CCC(C3)C1S2 (configuration not stated)	-3.9	-1.1	-0.0299	16.8*	-0.72	2.6	21364*	/	+
COc1ccc(-c2noc(COc3ccc(C)c(C)c3)n2)cc1OC	9.7	-0.9	0.295	4.51*	-0.88	10.8	9288*	/	+
CCOC(=O)c1sc(NC(=O)c2ccccc2)cc1C	-9.8	1.5	-0.286	/	-1.78	0.0	/	/	/
COC(=O)N1CC(C)N(C(=O)OC)CC1C (configuration not stated)	-7.5	/	0.0358	-0.274	-0.01	1.6	/	/	/
O=C(NCCN1CCOCC1)c1ccc2c(c1)N(Cc1ccccc1F)C(=O)CS2	/	-3.4	/	-0.0335	-0.03	/	/	/	/
CCOC(=O)C(Sc1nnc2c3ccccc3n(CC)c2n1)C(=O)OCC	/	4.7	-0.741	5.15*	0.27	/	11136*	1560	+
Cc1cc(C)nc(-n2nc(C)cc2NC(=O)CN2CCC(C)CC2)n1	-8.0	6.0	1.87	5.29*	-0.05	-1.1	16268*	1592	+
CC(=NCc1ccco1)c1c(O)n(C2CCCCC2)c(=O)[nH]c1=O	-7.4	0.4	0.384	11.4*	0.54	3.9	14172*	1048	+
CCCC(=O)c1c(NC(C)C)cc(C)oc1=O	5.9	/	1.29	5.68*	0.41	1.7	12004*	1700	+

Source: PubChem (several laboratories)
